# Assay results from PubChem BioAssay AID720650 (Broad Institute, 2013).
# Unmarked numbers belong to inactive results. Active and inactive are the calls of the source. How the calls were made is not given here.
# Test: C difficile toxins, biochemical counterscreen, UDPG substrate absence, confirmatory dose response (AID 720650)
# Details: series mostly up to 19.5 µM; activity change, negative = inhibition: at the top concentration
Structure (SMILES),"activity change, negative = inhibition",AC50
CC1=C(C(=O)OCC2CCCO2)C(c2coc3ccccc3c2=O)C2=C(CCCC2=O)N1 (stereo not drawn),-5.85%,–
Cc1cccc(/C=C/c2onc(C)c2S(=O)(=O)N2CCC(C(=O)N3CCC(C)CC3)CC2)c1,-4.09%,–
COc1ccc(C)cc1NC(=O)C(OC(=O)C1=NNC(=O)CC1)c1ccccc1 (stereo not drawn),1.41%,–
O=C(Nc1ccc(O)cc1)/C(=C\c1cccs1)NC(=O)c1ccccc1,–,17.1 µM (active)
Nc1ccc2c(c1)[nH]c(=O)c1cc(N)ccc12,–,13 µM (active)
COc1ccccc1/C=C/c1onc(C)c1S(=O)(=O)N1CCC(C(=O)NC2CCCCCC2)CC1,-15.8%,–
COc1ccc2nc(NNC(=O)C3COc4ccccc4O3)sc2c1 (stereo not drawn),–,< 0.16 µM (active)
COc1ccc(-c2cnc3c(c2)C(=O)N([C@@H](C)CO)C[C@H](C)[C@H](CN(C)C(=O)C2CCCCC2)O3)cc1,-9.66%,–
CNC(=O)N(O)C1N(/N=C/c2ccc(SC)cc2)C(=S)SC1(C)C (stereo not drawn),–,> 39 µM
CCN1CCN(S(=O)(=O)c2ccc3[nH]c(=O)oc3c2)CC1,1.66%,–
CN1C=CC(=CC=C2C=CC(=O)C=C2)C=C1,–,7.43 µM (active)
COCC(=O)N1CC[C@@H]2[C@H]1c1cc(-c3ccc(OC)cc3)ccc1N(C)[C@H]2CO,–,10.2 µM (active)
CCNC(=O)C[C@@H]1CC[C@H]2[C@@H](COc3ccc(NC(C)=O)cc3C(=O)N2C)O1,5.64% [at 21 µM],–
Cc1cc(SCC(=O)N/N=C/c2ccco2)nc2ccccc12,–,> 39 µM
O=C(Cc1ccccn1)c1ccncc1,-8.24%,–
Cn1ncc(Cl)c1C(=O)N/N=C/c1cccc(OC2CSC2)c1,–,> 39 µM
CCCCc1[nH]c(=O)c(C#N)c2c1CCCC2,-12.9%,–
O=C(Nc1ccc2c(c1)OCCO2)c1cc2ccccc2o1,–,> 39 µM
Oc1ccc2ccc3[nH]cnc3c2c1,–,18.5 µM (active)

Structure (SMILES),"activity change, negative = inhibition",AC50
Cc1cc(O)ccc1N=Cc1c(C(F)(F)F)[nH][nH]c1=O,–,10.9 µM (active)
O=c1c2ccc(Cl)cc2[nH]c(=S)n1-c1cccnc1,-0.508%,–
Oc1ccc(/C=N/N2CCN(c3ccccn3)CC2)cc1,–,15 µM (active)
CO[C@@H]1CN(C)C(=O)c2cc(NC(=O)NC(C)C)ccc2OC[C@@H](C)N(S(C)(=O)=O)C[C@H]1C,7.43% [at 6.8 µM],–
C=CC[C@@H](CC(=O)N(CCO)Cc1ccccc1)C(=O)NC[C@@H](OC(=O)[C@@H](CC=C)CC(=O)OC(C)(C)C)c1ccccc1,-9.68%,–
COCc1c(Br)c(C)nc(OCC(=O)N/N=C/c2ccc(C)o2)c1C#N,6.67%,–
CN1C(=O)CSc2ccc(NC(=O)N3CCc4ccccc43)cc21,–,20.2 µM (active)
Nc1ccccc1-c1nc2ccncc2[nH]1,8.76%,–
O=C(/C=C/c1ccccc1)Nc1cccnc1Cl,–,> 39 µM
C/C(=N\Nc1cc(N2CCOCC2)ncn1)c1ccc(O)cc1,-20.3%,–
O=C(CC(=O)N/N=C/c1ccc(O)cc1)N/N=C/c1ccc(O)cc1,–,9.03 µM (active)
NC1=NC[C@H](Cc2ccc(O)cc2)N1CCc1cc(C(F)(F)F)cc(C(F)(F)F)c1,-12.2%,–
CN(CCN1CCOCC1)C(=O)CC1C(=O)NCCN1Cc1ccccc1C(F)(F)F (stereo not drawn),8.75%,–
COc1cc2c(cc1N)-c1ccc(N)cc1C2=O,–,1.18 µM (active)
CCSc1nnc(NC(=O)C2CC2c2ccccc2)s1 (stereo not drawn),-7.96%,–
COc1ccc(C(NC(C)=O)c2cc(Cl)c3cccnc3c2O)cc1 (stereo not drawn),-11%,–
O=C(Nc1nnc(-c2ccco2)o1)C1CC1,–,> 39 µM
CC1(C)O[C@@H]2[C@H](O1)[C@@H](COS(=O)(=O)O)O[C@H]2n1c(=S)[nH]c2c(=O)[nH]c(N)nc21,-22.6%,–
O=C(NCc1cccnc1)c1cc(C2CCCCN2S(=O)(=O)c2cccc3cccnc23)on1 (stereo not drawn),-13.3%,–
